Measurements published in PubChem BioAssay (NCI).
The panel holds about 79,000 compounds, 15% with a hit somewhere; the sample as a whole holds those more often. Activity calls are given as the source filed them. No stated cut-off is given here; in the data, active means growth inhibition above about 70%; inactive means the rest.

Columns and labels:
[1] = NCI Yeast Anticancer Drug Screen. Data for the rad52 strain (AID 147);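 further: 0% = growth of vehicle-treated control cultures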; conditions: S. cerevisiae rad52 mutant growth inhibition, active compounds read high
Procedure, shortened: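 Genetically altered yeast (DNA damage repair defect) treated with compound; inhibition calculated relative to vehicle.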

[2] = NCI Yeast Anticancer Drug Screen. Data for the wt1 strain (AID 149);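 further: 0% = growth of vehicle-treated wt1 cultures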; conditions: S. cerevisiae wt1 strain (SPY 50644) growth inhibition, active compounds read high
Procedure, shortened: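 Readout: yeast growth inhibition, normalised to vehicle controls, in the wt1 strain exposed to test compounds.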

[3] = NCI Yeast Anticancer Drug Screen. Data for the rad50EPP+ strain (AID 151);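 further: 0% = growth of vehicle-treated control cultures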; conditions: S. cerevisiae rad50 mutant strain, active compounds read high
Procedure, shortened: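 Strain rad50EPP+; compound exposure; % growth inhibition vs vehicle.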

[4] = NCI Yeast Anticancer Drug Screen. Data for the mgt1 strain (AID 153); conditions: S. cerevisiae mgt1 mutant growth inhibition, active compounds read high
Procedure, shortened: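 Read-out: yeast growth inhibition vs vehicle control. Strain mgt1, drawn from a panel altered in DNA damage repair or cell cycle control.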

[5] = NCI Yeast Anticancer Drug Screen. Data for the rad50 strain (AID 155);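 further: 0% = growth of vehicle-only cultures of the same strain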; conditions: S. cerevisiae rad50 strain growth inhibition, active compounds read high
Procedure, shortened: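 Compounds were tested on a yeast strain with an engineered DNA damage repair alteration; the reported value is growth inhibition normalised to vehicle treatment.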

[6] = NCI Yeast Anticancer Drug Screen. Data for the mec2-1 strain (AID 157); conditions: S. cerevisiae mec2-1 strain, active compounds read high
Procedure, shortened: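 Cells of the genetically defined mec2-1 yeast strain are incubated with test compound. Inhibition of growth is calculated against vehicle-treated controls.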

[7] = NCI Yeast Anticancer Drug Screen. Data for the rad14 strain (AID 159);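 further: 0% = growth of vehicle-treated control cultures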; conditions: S. cerevisiae rad14 strain growth inhibition, active compounds read high
Procedure, shortened: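 Compound-treated yeast with a defined DNA-repair lesion; growth inhibition normalised to vehicle-treated cultures.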

[8] = NCI Yeast Anticancer Drug Screen. Data for the sgs1 mgt1 strain (AID 161);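 further: 0% = growth of cultures given vehicle only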; conditions: S. cerevisiae sgs1 mgt1 strain, active compounds read high
Procedure, shortened: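 Genetically altered yeast, compound exposure, growth inhibition relative to vehicle.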

[9] = NCI Yeast Anticancer Drug Screen. Data for the CLN2oe strain (AID 163);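 further: 0% = growth of vehicle-only control cultures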; conditions: S. cerevisiae CLN2oe strain, active compounds read high
Procedure, shortened: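 Strain altered in cell-cycle control, incubated with compound; growth compared to solvent-treated controls.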

[10] = NCI Yeast Anticancer Drug Screen. Data for the cln2 rad14 strain (AID 165);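 further: 0% = growth equal to vehicle treated cultures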; conditions: S. cerevisiae cln2 rad14 strain, active compounds read high
Procedure, shortened: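 The screen exposed genetically defined yeast (cln2 rad14) to test compounds and scored growth inhibition relative to vehicle-treated controls.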

[11] = NCI Yeast Anticancer Drug Screen. Data for the bub3 strain (AID 167); conditions: S. cerevisiae bub3 mutant strain, active compounds read high
Procedure, shortened: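 Growth of a checkpoint-deficient yeast mutant is measured after compound exposure. Values represent inhibition relative to vehicle.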

[12] = NCI Yeast Anticancer Drug Screen. Data for the wt2 strain (AID 169);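 further: 0% = growth of vehicle-treated yeast cultures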; conditions: S. cerevisiae wt2 strain growth inhibition, active compounds read high
Procedure, shortened: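 Steps: yeast strain treated with compound; growth recorded; inhibition calculated relative to cultures given vehicle alone.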

[13] = NCI Yeast Anticancer Drug Screen. Data for the mlh1 strain (AID 171);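 further: 0% = growth of vehicle-treated control cultures of the same strain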; conditions: S. cerevisiae mlh1 strain growth inhibition, active compounds read high
Procedure, shortened: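 Yeast screen: mutant strain plus compound, growth scored against vehicle control wells.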

[14] = NCI Yeast Anticancer Drug Screen. Data for the mlh1 rad18 strain (AID 175); conditions: S. cerevisiae mlh1 rad18 strain growth inhibition, active compounds read high
Procedure, shortened: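 Compound-treated yeast growth, normalised to vehicle controls. Strain bears defined DNA repair mutations.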

[15] = NCI Yeast Anticancer Drug Screen. Data for the rad18 strain (AID 177); conditions: S. cerevisiae rad18 mutant growth inhibition, active compounds read high
Procedure, shortened: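 Inhibition values reflect reduced yeast growth compared with vehicle-treated controls, using a strain engineered with a DNA damage repair defect.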

[16] = NCI Yeast Anticancer Drug Screen. Data for the sgs1 strain (AID 173);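 further: 0% = growth of vehicle-only control cultures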; conditions: S. cerevisiae sgs1 mutant, active compounds read high
Procedure, shortened: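 Inhibition of yeast growth served as the measure. The mutant strain was treated with each compound, and growth was normalised to cultures receiving vehicle alone.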

[17] = at 5.0 µM (retest, dose inferred, filed as 0.5)
[18] = at 50.0 µM (retest, dose inferred, filed as 5.0)

Measured: growth inhibition

Oc1ccc(SCc2ccc(NCc3ccccc3)cc2)cc1
inactive: [1]; at 1.2 µM -4% | [1]; at 3.7 µM -27% | [1]; at 11.0 µM -26% | [1]; at 33.0 µM 19% | [2]; at 1.2 µM -32% | [2]; at 3.7 µM -35% | [2]; at 11.0 µM -52% | [2]; at 33.0 µM -4% | [3]; at 1.2 µM -10% | [3]; at 3.7 µM -22% | [3]; at 11.0 µM -17% | [3]; at 33.0 µM 0% | [3]; at 100.0 µM 6% | [4]; at 1.2 µM -4% | [4]; at 3.7 µM 7% | [4]; at 11.0 µM 22% | [4]; at 33.0 µM 47% | [5]; at 1.2 µM 0% | [5]; at 3.7 µM -13% | [5]; [17] 22% | [5]; at 11.0 µM -11% | [5]; at 33.0 µM 23% | [5]; at 50.0 µM 66.8% | [6]; at 1.2 µM -7% | [6]; at 3.7 µM 1% | [6]; [17] 12% | [6]; at 11.0 µM -13% | [6]; at 33.0 µM 20% | [6]; [18] 55% | [7]; at 1.2 µM -30% | [7]; at 3.7 µM -44% | [7]; at 11.0 µM -31% | [7]; at 33.0 µM 29% | [8]; [17] 42% | [8]; [18] 63% | [9]; at 1.2 µM 12% | [9]; at 3.7 µM 13% | [9]; at 11.0 µM 13% | [9]; at 33.0 µM 40% | [10]; [17] 38% | [10]; [18] 56% | [10]; at 50.0 µM 49.4% | [11]; at 1.2 µM 20% | [11]; at 3.7 µM 14% | [11]; [17] 53% | [11]; at 11.0 µM 11% | [11]; at 33.0 µM 60% | [11]; [18] 50% | [12]; at 1.2 µM -16% | [12]; at 3.7 µM -46% | [12]; at 11.0 µM -33% | [12]; at 33.0 µM 9% | [13]; at 1.2 µM -8% | [13]; at 3.7 µM -25% | [13]; at 11.0 µM -14% | [13]; at 33.0 µM 18% | [14]; [17] 19% | [15]; at 1.2 µM 22% | [15]; at 3.7 µM 7% | [15]; at 11.0 µM 12% | [15]; at 33.0 µM 32%
active: [1]; at 100.0 µM 89% | [2]; at 100.0 µM 91% | [4]; at 100.0 µM 87% | [5]; [18] 94% | [5]; at 100.0 µM 87% | [6]; at 50.0 µM 87.1% | [6]; at 100.0 µM 89% | [7]; at 100.0 µM 89% | [8]; at 50.0 µM 77.7% | [9]; at 100.0 µM 90% | [11]; at 50.0 µM 87.3% | [11]; at 100.0 µM 90% | [12]; at 100.0 µM 91% | [13]; at 100.0 µM 86% | [14]; [18] 75% | [14]; at 50.0 µM 79.8% | [15]; at 100.0 µM 91%

O=c1[nH]c(-c2ccccc2)nc2c1sc1nc3ccccc3n12
inactive: [1]; at 1.2 µM -15% | [1]; at 3.7 µM -31% | [1]; at 11.0 µM -23% | [1]; at 33.0 µM -15% | [1]; at 100.0 µM -18% | [2]; at 1.2 µM -24% | [2]; at 3.7 µM -25% | [2]; at 11.0 µM -20% | [2]; at 33.0 µM -25% | [2]; at 100.0 µM -17% | [3]; at 1.2 µM -2% | [3]; at 3.7 µM -31% | [3]; at 11.0 µM -36% | [3]; at 33.0 µM -40% | [3]; at 100.0 µM -31% | [4]; at 1.2 µM -20% | [4]; at 3.7 µM -18% | [4]; at 11.0 µM -17% | [4]; at 33.0 µM -8% | [4]; at 100.0 µM -25% | [5]; at 1.2 µM 11% | [5]; at 3.7 µM 5% | [5]; [17] 8% | [5]; at 11.0 µM -8% | [5]; at 33.0 µM -13% | [5]; [18] 56% | [5]; at 50.0 µM 13.4% | [5]; at 100.0 µM -9% | [6]; at 1.2 µM -34% | [6]; at 3.7 µM -23% | [6]; [17] 5% | [6]; at 11.0 µM -30% | [6]; at 33.0 µM -19% | [6]; [18] 9% | [6]; at 50.0 µM -15.2% | [6]; at 100.0 µM -27% | [7]; at 1.2 µM -24% | [7]; at 3.7 µM -22% | [7]; at 11.0 µM -24% | [7]; at 33.0 µM -14% | [7]; at 100.0 µM -11% | [8]; [17] 7% | [8]; [18] 62% | [8]; at 50.0 µM -30.5% | [9]; at 1.2 µM -52% | [9]; at 3.7 µM -72% | [9]; at 11.0 µM -39% | [9]; at 33.0 µM -23% | [9]; at 100.0 µM -20% | [10]; [17] 14% | [10]; [18] 19% | [10]; at 50.0 µM 5.95% | [11]; at 1.2 µM -35% | [11]; at 3.7 µM -45% | [11]; [17] 6% | [11]; at 11.0 µM -43% | [11]; at 33.0 µM -43% | [11]; [18] 7% | [11]; at 50.0 µM -35.5% | [11]; at 100.0 µM -33% | [12]; at 1.2 µM 2% | [12]; at 3.7 µM -6% | [12]; at 11.0 µM -6% | [12]; at 33.0 µM 19% | [12]; at 100.0 µM 5% | [16]; at 1.2 µM -47% | [16]; at 3.7 µM -43% | [16]; at 11.0 µM -39% | [16]; at 33.0 µM -38% | [16]; at 100.0 µM -42% | [14]; [17] 4% | [14]; [18] 22% | [14]; at 50.0 µM -23.4% | [15]; at 1.2 µM -35% | [15]; at 3.7 µM -38% | [15]; at 11.0 µM -39% | [15]; at 33.0 µM -38% | [15]; at 100.0 µM -38%
